From PubChem BioAssay AID651593 (National Center for Advancing Translational Sciences (NCATS), 2012)
Hit rate of the full screen: of about 1,100 compounds, about 860 (78%) were called active. Roughly 19% stayed inconclusive and do not appear here. Calls follow the shape of the dose curve; as a rule, active = well fitted activation curve with a large enough effect; inconclusive = small, poorly fitted or top-dose-only effect; inactive = flat fitted curve, though single readings scatter. So high a share suggests a set chosen from earlier hits. This is one part of the list.

assay: qHTS of Nrf2 Activators: Hit Validation in Primary Assay; settings: Nrf2/ARE reporter cell assay; Potency: activation; series mostly up to 46.1 µM; activation: at the top concentration; also: nearly all actives have a fitted effect of over 70% in size; as to activation: 0% is about no effect
Method in brief: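 Luminescence from Steady-Glo lysis reagent, read after 30 min, reported ARE-luciferase activity in AREc32_fluc stable cells. Compounds were tested at several concentrations, incubated 24 h at 37 °C with 5% CO2 following overnight seeding.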
Potency is read from the fitted curve at half-maximal effect.

SMILES	Potency	activation
CNc1ccc(Br)cc(C(=O)/C=C/c2cccc(Cl)c2Cl)c1=O	1.84 µM (active)	–
Cc1nn2c(-c3ccccc3)nnc2c2ccccc12	4.11 µM (active)	–
Nc1nccc(-c2ccc(-n3cccc3)cc2)n1	13 µM (active)	–
O=C(CSc1nccc(-c2cccs2)n1)Nc1cccc(Cl)c1	2.06 µM (active)	–
NC(=O)c1c(NC(=O)c2ccc([N+](=O)[O-])o2)sc2c1CCCC2	2.91 µM (active)	–
O=C(Nc1cc(-c2nc3ncccc3o2)ccc1Cl)c1cccs1	4.11 µM (active)	–
Oc1ccccc1-n1nc2ccc3nonc3c2n1	11.6 µM (active)	–
O=[N+]([O-])c1cccc(-c2cn(-c3ccccc3)c(=S)[nH]2)c1	–	18.7% (inactive)
Brc1ccccc1/C=N/Nc1ccccn1	6.51 µM (active)	–
O=C(CSc1nnc(-c2cccnc2)o1)c1cc2ccccc2oc1=O	18.4 µM (active)	–
Cc1[nH]c2ccccc2c1N=Nc1ccccc1C(=O)O	2.59 µM (active)	–
CC(=O)Oc1ccc(-c2nc3c(C)cccc3c(=O)o2)cc1	9.2 µM (active)	–
S=c1[nH]nc(-c2ccco2)n1/N=C/c1ccc(Br)s1	2.31 µM (active)	–
O=C(/C=C/c1ccco1)Nc1ccc(Cl)c(-c2nc3cc(Cl)ccc3o2)c1	1.16 µM (active)	–
O=[N+]([O-])c1cccc(-c2nnc(-c3ccccc3)o2)c1	7.31 µM (active)	–
Oc1ccccc1C=NN=Cc1c(O)ccc2ccccc12	3.66 µM (active)	–
N#Cc1c(NC(=O)c2ccc([N+](=O)[O-])o2)sc2c1CCC2	3.66 µM (active)	–
CSc1c(C#N)c(N)nc2sc(C(=O)c3ccccc3)c(N)c12	4.61 µM (active)	–
O=C(Nc1cccc(F)c1)c1ccco1	–	21.9% (inactive)
C=CCSc1nccc(-c2cc(Cl)sc2Cl)n1	6.51 µM (active)	–
COCCN(C(=O)c1ccco1)c1nc(-c2ccccc2)cs1	20.6 µM (active)	–
Cn1c(CC2C(=O)Nc3ccc(Br)cc32)nc2ccccc2c1=O (configuration not stated)	–	26% (inactive)
Cc1nc2ccccc2c(=O)n1NCc1cc(Br)cs1	2.59 µM (active)	–

SMILES	Potency	activation
Cc1ccc(-c2nc3sc(C#N)c(N)n3c(=O)c2C#N)cc1	8.2 µM (active)	–
CC(=NNc1ccc2ccccc2n1)c1ccccc1O	3.66 µM (active)	–
COc1ccccc1C(=O)COC(=O)c1cccs1	6.51 µM (active)	–
Cc1csc2c(=O)sc(NC(=O)c3ccc(F)cc3Cl)nc12	2.59 µM (active)	–
CCN(CC)CCNC(=O)C(Cl)=C1C(Cl)=C(Cl)C(Cl)=C1Cl	3.66 µM (active)	–
CC(C)CCn1c(O)c(N=Nc2ccccn2)c2ccccc21	2.91 µM (active)	–
Cc1ccc(S(=O)(=O)CCSC(=N)N)cc1	18.4 µM (active)	–
COc1ccccc1NC(=O)c1cnc(SCC(=O)NCCc2ccccc2)n(C)c1=O	3.66 µM (active)	–
Cc1cc(C)c(C#N)c(OCC(=O)c2ccc(Br)cc2)n1	4.61 µM (active)	–
C=CCn1c(=NC(=O)c2cc(Cl)sc2Cl)sc2cc(S(N)(=O)=O)ccc21	2.31 µM (active)	–
COc1ccc(Cl)cc1NC(=O)c1cc(-c2ccco2)on1	2.59 µM (active)	–
Cc1sc(NC(=S)NC(=O)c2ccccc2)c(C#N)c1C	–	17% (inactive)
O=C(Nc1ccccc1)c1cc([N+](=O)[O-])ccc1Cl	1.46 µM (active)	–
O=C(Cn1ncc(Cl)c(Cl)c1=O)NC1CCS(=O)(=O)C1 (configuration not stated)	6.51 µM (active)	–
Cc1cc(C)cc(OC(=O)CS(=O)c2ccc(C(F)(F)F)cc2[N+](=O)[O-])c1 (configuration not stated)	18.4 µM (active)	–
Cc1ccc2cccc(NC(=S)NC(=O)c3ccccc3)c2n1	4.61 µM (active)	–
O=c1nc2c(O)cccn2c2c1c(=O)[nH]c1ccccc12	2.31 µM (active)	–
COc1ccc(NC(=O)c2cc(-c3cccs3)on2)c(OC)c1	1.3 µM (active)	–
CN1CCCC1CCNc1ccc2c(=O)c3ccccc3oc2c1 (configuration not stated)	2.06 µM (active)	–
c1cncc(-c2noc(-c3cccc4ccccc34)n2)c1	1.16 µM (active)	–
Cc1ccc(C(=O)OCc2c(C)noc2C)cc1NC(=O)c1ccco1	4.11 µM (active)	–
[O-][n+]1onc2c3ccnnc3ccc21	10.3 µM (active)	–
O=C1CC(C(=O)Nc2ccc(Cl)c(Cl)c2)S/C(=N\N=C\c2ccco2)N1 (configuration not stated)	0.731 µM (active)	–

SMILES	Potency	activation
CC(/C=N/NC(=O)Cc1cccn1C)=C\c1ccco1	1.46 µM (active)	–
O=C(Nc1ncc2c(n1)-c1ccccc1CC2)c1cccs1	2.31 µM (active)	–
COc1cc(C=C(c2nc3ccccc3s2)c2nc3ccccc3s2)ccc1O	7.31 µM (active)	–
O=C(Nc1ccc(Cl)cn1)c1cnn2cccnc12	5.17 µM (active)	–
O=C(/C=C/c1ccccc1Cl)Nc1nc(-c2cccs2)ns1	7.31 µM (active)	–
Cn1nc(C(=O)Nc2c(-c3ccccc3)nc3sccn23)c2ccccc2c1=O	9.2 µM (active)	–
O=C(/C=C/c1ccco1)Nc1ccc(-c2nc3ccccc3[nH]2)cc1	1.3 µM (active)	–
Cc1cccc(NC(=S)NC(=O)c2ccc(Br)o2)c1	10.3 µM (active)	–
c1ccc(C2=Nn3c(nnc3-c3ccco3)SC2)cc1	1.84 µM (active)	–
CCOc1cc(C=O)cc(N=Nc2cccc([N+](=O)[O-])c2)c1O	16.4 µM (active)	–
Cc1ccc(Cn2c(/C=C/c3ccco3)nc3ccccc32)cc1	2.31 µM (active)	–
Oc1ccc(CNc2ccccc2O)cc1	16.4 µM (active)	–
COc1ccc(N2C(=O)/C(=C\c3ccco3)N=C2SCC(N)=O)cc1Cl	1.64 µM (active)	–
Cc1ccc2nsnc2c1NC(=S)NC(=O)c1ccco1	4.61 µM (active)	–
C/C(=N\NC(=S)NCC(C)(C)C)c1cc(F)cc(F)c1O	–	7.88% (inactive)
O=C(Nc1nc2ccccc2[nH]1)c1ccc(Cl)c([N+](=O)[O-])c1	20.6 µM (active)	–
COc1cccc(NC(=O)c2nc(SC)ncc2Cl)c1	2.91 µM (active)	–
CN(N=Cc1ccccc1O)c1ccc2ccccc2n1	2.91 µM (active)	–
O=C(COCc1cc(-c2ccc(F)cc2)on1)Nc1cc(Cl)ccc1O	8.2 µM (active)	–
O=C(Nc1nnc(-c2ccccc2F)s1)C1CCCO1 (configuration not stated)	7.31 µM (active)	–
COc1ccc(S(=O)(=O)NCCc2csc3nc(-c4ccc(Cl)cc4)nn23)cc1C	5.17 µM (active)	–
